Each structure is given as a SMILES string. Hit rate of the full screen: of about 1,200 compounds, about 400 (33%) were called active. No rule for the calls is given here. These entries were drawn from the full list. Entries with a potency or affinity are not part of this list.

Here are results for 123 compounds from PubChem BioAssay AID434958 (Southern Research Specialized Biocontainment Screening …, 2010).

The experiment is described as follows: mammalian cell cytotoxicity, dose response, cytotoxicity control (AID 434958).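 Also: cells exposed to compound for 72 hours before readout.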 The following applies: cytotoxicity counter-screen; series mostly up to 40 µM.
On to `CCC(C(=O)Nc1ccccc1N1CCCC1)c1ccccc1` (stereo not drawn), for which the outcome was inactive.

As for `CCOCC(=O)N1CCN(c2ccc(F)cc2)CC1`, the compound was classed as inactive.

With `O=C(c1cccc(Cl)c1)N1CCN(Cc2ccccc2F)CC1`, the call was inactive.

Consider `Cc1ccc(CNC(=O)c2ccccc2NC(=O)CSc2nnnn2C)cc1`, for which the result was inactive.

For the compound `Cc1ccc(C)c(NC(=O)COC(=O)c2ccc(S(=O)(=O)N3CCCCC3)cc2)c1`, the call was inactive.

Regarding `O=c1[nH]c(C2CCN(S(=O)(=O)c3ccc(S(=O)(=O)NC4CC4)cc3)CC2)nc2c1nnn2Cc1ccc(F)cc1`, the compound was called inactive.

Regarding `COc1cccc(-c2nnn(CC(=O)Nc3cc(OC)c(NC(=O)c4ccco4)cc3OC)n2)c1`, the compound was called inactive.

On to `COCCCn1c(=O)/c(=C\c2ccccc2OC(C)C)s/c1=C(/C#N)C(=O)Nc1ccc(C(=O)O)cc1`, for which the compound was called inactive.

In the case of `O=C1c2ccccc2N2C(=O)c3ccccc3C2N1O` (stereo not drawn), the compound was called inactive.

For the compound `CSc1ccccc1NC(=O)c1c(Br)cnn1C`, the call was inactive.

As to `C(=N\n1cnnc1)/c1ccc(-c2ccccc2)cc1`, the outcome was inactive.

For the compound `CCc1ccc(N2C(=O)c3sc4nnc(-c5ccccc5)c(=O)n4c3C2=O)cc1`, the call was inactive.

For `Cn1c(/C=C/c2ccc(Cl)cc2)nc2ccccc2c1=O`, the outcome was inactive.

`CCOc1ccc2c(c1)c(C(C)=O)c(C)n2-c1ccccc1`: the call was inactive.

For `CCOC(=O)c1sc(NC(=O)CN2CCN(c3ccc(OC)cc3)CC2)nc1C`, the compound was classed as inactive.

For the compound `O=c1cc(C(F)(F)F)c2sc(N3CCCCC3)nc2[nH]1`, the outcome was inactive.

As to `COc1ccc(NC(=O)CCC2CCCC2)cc1OC`, the outcome was inactive.

Turning to `CCN(CC)C(=O)COc1ccc(-c2nnc(Nc3ccc(OC)c(C(=O)NC)c3)c3ccccc23)cc1`, the compound was classed as inactive.

Regarding `CCCc1cc(C(=O)Nc2ccc(C(C)=O)cc2)no1`, the result was inactive.

In the case of `O=C1c2cccc3c(N4CCCCC4)ccc(c23)C(=O)N1c1ccccn1`, the compound was classed as inactive.

Take `COC(=O)c1ccc(-c2cc(C(=O)O)c3cc4c(cc3n2)OCCO4)cc1`: the compound was classed as inactive.

For the compound `C/C(=N\NC(=O)c1csc2ccccc12)c1ccc(O)cc1`, the call was inactive.

Consider `C/C(=N\NC(=O)c1ccncc1)c1c(O)n(-c2ccccc2)c(=O)[nH]c1=O`, for which the call was inactive.

Consider `C/C(=N/NC(=O)c1ccccn1)c1ccncc1`, for which the call was inactive.

Consider `O=C(NN=C(Cc1ccccc1)Cc1ccccc1)c1ccccc1F`, for which the outcome was inactive.

Turning to `S=C(Nc1ccccc1Cl)N1CCCC(c2ccccc2)=N1`, the call was inactive.

In the case of `CCN(CC)c1ccc(C=N/C(C#N)=C(\N)C#N)cc1`, the compound was classed as inactive.

On to `COc1nc(-c2ccccc2)ccc1-c1noc(-c2cccnc2)n1`, for which the call was inactive.

Regarding `CCn1nc(C)c([N+](=O)[O-])c1C(=O)NNC(=O)c1ccccc1Cl`, the call was inactive.

On to `COc1cccc(-c2ccc(-c3noc(-c4ccccc4F)n3)c(OC)n2)c1`, for which the outcome was inactive.

Consider `Cc1cc(Br)cc2c(C(=O)NCC3CCCO3)cc(-c3ccccc3)nc12` (stereo not drawn), for which the outcome was inactive.

`CCCn1c2ccccc2c2nnc(SCC(=O)OCC)nc21`: the outcome was inactive.

In the case of `CC(C)(C)c1cc(Cc2ccccc2)[nH]n1`, the compound was called inactive.

With `COc1ccc([N+](=O)[O-])cc1NS(=O)(=O)c1ccc(Cl)c(C(=O)Nc2sc3c(c2C#N)CCCCC3)c1`, the compound was called inactive.

As for `CCCC(=O)Nc1nc(-c2ccccc2)ns1`, the result was inactive.

As for `Cc1ccc(C)c(S(=O)(=O)N2CCN(CC(=O)NC(C)c3ccccc3)CC2)c1` (stereo not drawn), the result was inactive.

For `O=c1oc(-c2ccccc2F)nc2scc(-c3ccccc3)c12`, the call was inactive.

Turning to `Cc1ccc(C2=NN(C(=O)CN3C(=O)c4ccccc4S3(=O)=O)C(c3ccco3)C2)cc1` (stereo not drawn), the compound was called inactive.

As to `COCCOC(=O)c1c(C)oc2ccc(OCc3cc(C(=O)OC)oc3C)cc12`, the outcome was inactive.

For `Cc1sc2nc(C(C)Nc3ccccc3N3CCOCC3)[nH]c(=O)c2c1C` (stereo not drawn), the compound was called inactive.

In the case of `CCCc1cc(NC(=O)COC(=O)c2nccnc2N)n(-c2ccccc2)n1`, the compound was called inactive.

`CC(C)CCN1CC(O)=C(c2nc3ccccc3[nH]2)C1=N`: the compound was called inactive.

As to `O=C(Nc1nc(-c2ccc3c(c2)OCCO3)cs1)c1ccc(S(=O)(=O)N2CCCCC2)cc1`, the outcome was inactive.

For `O=C(Nc1nnc(-c2ccc3c(c2)OCCO3)o1)C1CCCCC1`, the result was inactive.

As for `CCSc1nnc(NC(=O)CSc2nccn2-c2cccc(C)c2)s1`, the call was inactive.

Take `Cc1c(C(=O)NCCC2=CCCCC2)sc2ncnc(N3CCCCC3C)c12` (stereo not drawn): the outcome was inactive.

`Cc1cc(C)c(NC(=O)CC(C)(C)C)c(Cl)c1`: the outcome was inactive.

As to `COc1ccc(OC)c(NC(=O)CS(=O)(=O)c2ccccc2)c1`, the call was inactive.

`Cc1ccc(OCC(=O)Nc2ccc(-c3nc4ncccc4o3)cc2)c(C)c1`: the outcome was inactive.

`Cc1cc(C)c2oc(-c3ccc(Cl)c(NC(=O)c4ccc(C#N)cc4F)c3)nc2c1`: the compound was called inactive.

As to `CCc1ccc(NC(=S)Nc2ccc3cn[nH]c3c2)cc1`, the compound was classed as inactive.

As for `NC(=S)N/N=C/c1ccc([N+](=O)[O-])cc1`, the compound was classed as inactive.

As for `O=C(COC(=O)c1ccc(Cl)cc1[N+](=O)[O-])NNC(=O)c1cccs1`, the compound was classed as inactive.

For `NNC(=S)NC1CC2CC1C1C=CCC21` (stereo not drawn), the result was inactive.

Consider `CCc1nc2scc(-c3cccs3)c2c(=O)o1`, for which the compound was called inactive.

`Cc1c(-c2ccncc2)oc2ccc(Br)cc2c1=O`: the compound was called inactive.

Turning to `Cc1ccc2c(Cl)cc(Cl)c(OCc3c(C)noc3C)c2n1`, the compound was called inactive.

Take `O=C(N/N=C/c1ccc(OC(=O)c2ccc3c(c2)OCO3)cc1)c1cncc(Br)c1`: the result was inactive.

Turning to `Cc1ccc(/C=N\NC(=O)c2csnn2)cc1`, the result was inactive.

For `Cc1cccc(C)c1NC(=O)C1CC2CCC1C2` (stereo not drawn), the call was inactive.

Regarding `COC(=O)c1c(NC(=O)c2ccc(C)cc2)csc1C`, the result was inactive.

Take `Cc1ccc(C)c(N2CCN(CC3CC=CCC3)CC2)c1` (stereo not drawn): the compound was called inactive.

As to `Cc1cc(Br)ccc1NC(=O)c1ccccc1-c1ccccc1`, the compound was called inactive.

Take `O=C(COC(=O)C1CC1)NCc1ccccc1Cl`: the compound was classed as inactive.

In the case of `Cc1ccc(C2=N/C(=C\c3cccc(F)c3)C(=O)O2)cc1`, the compound was classed as inactive.

Regarding `COC(=O)c1sc(-c2ccc(C(C)(C)C)cc2)cc1NC(=O)CCC(=O)O`, the compound was classed as inactive.

For `O=C(COc1ccc(Cl)cc1)OCC(=O)N1CCCCCC1`, the call was inactive.

In the case of `Cc1ccc(C)c(-n2c(-c3ccco3)n[nH]c2=S)c1`, the result was inactive.

For the compound `O=C(NN1C(=O)c2cc(Br)ccc2NC1c1ccccc1Cl)c1ccncc1` (stereo not drawn), the result was inactive.

Take `COc1ccc2cc(C3=CCCCC3)ncc2c1`: the result was inactive.

Regarding `CCOc1ccc(-c2nnc(-c3ccc(OC)cc3)o2)cc1`, the call was inactive.

As for `COc1cccc(/C=C/c2[nH]c(=O)[nH]c(=O)c2[N+](=O)[O-])c1O`, the compound was classed as inactive.

As for `COc1ccc(-c2cc(C(N)=O)nc(N3CCCCCC3)n2)cc1`, the result was inactive.

Take `COc1ccccc1C(=O)Nc1sc2c(c1C(=O)NCc1ccco1)CCCC2`: the compound was classed as inactive.

In the case of `O=C(Cn1cnc2sc3c(c2c1=O)CCCC3)NCC(=O)Nc1ccccc1F`, the result was inactive.

For `O=c1oc(-c2ccco2)nc2sc3c(c12)CCCCC3`, the call was inactive.

For `O=c1oc(-c2cccs2)nc2sc3c(c12)CCCC3`, the result was inactive.

Turning to `N#Cc1cc2c(nc1SCC(=O)Nc1sc3c(c1C#N)CCC3)CCCC2`, the call was inactive.

Consider `CC(C(=O)Nc1sc2c(c1C(=O)NCc1ccco1)CCCC2)N1C(=O)c2ccccc2C1=O` (stereo not drawn), for which the compound was called inactive.

For `CCOc1nnnc2c1sc1nc(N3CCOCC3)c3c(c12)CCCC3`, the result was inactive.

In the case of `Fc1ccc(C2Nc3cccc4cccc(c34)N2)cc1`, the compound was classed as inactive.

For the compound `CCC(CC)C(=O)Nc1ccc(Sc2ccc([N+](=O)[O-])cc2)cc1`, the compound was called inactive.

With `Cc1nc(S/C(=C\c2ccc(OCc3ccccc3Cl)cc2)C(=O)O)n[nH]1`, the call was inactive.

Consider `CCn1nnnc1SCC(=O)c1ccc(C)cc1C`, for which the outcome was inactive.

Take `CSc1ccccc1C(=O)Nc1ccc2c(c1)OCCO2`: the outcome was inactive.

In the case of `O=C(NN=C1CCCC1)c1cccs1`, the outcome was inactive.

As for `CC(C)OCc1c(C(=O)Nc2nccs2)oc2ccccc12`, the result was inactive.

As to `COc1ccc(/C=N/Nc2nc(-c3ccc(C)cc3)c(NC(C)=O)s2)cc1OC`, the call was inactive.

`COc1ccc(-c2cc(C(F)F)nc(-n3nc(C)cc3C)n2)cc1`: the outcome was inactive.

`Cc1onc(-c2c(Cl)cccc2Cl)c1/C(N)=N/OC(=O)C1CC1`: the compound was called inactive.

`CCOc1ccc2cc(S(=O)(=O)N3CCCCC3)ccc2c1`: the result was inactive.

On to `COc1cccc(-n2c([S-])c(C(=O)Nc3ccc(S(=O)(=O)N4CCOCC4)cc3)[n+]3cc(C(N)=O)ccc23)c1`, for which the result was inactive.

For the compound `S=C(Nc1ccc(Cl)cc1)c1nc2ccccc2s1`, the compound was classed as inactive.

As to `COc1ccc(NC(=O)CSc2nncn2C)c([N+](=O)[O-])c1`, the compound was classed as inactive.

`O=C(/C=C/c1ccccc1)NC1CC2CCC1C2` (stereo not drawn): the result was inactive.

On to `O=C(CSc1n[nH]c(=O)n1C1CC1)c1ccc2c(c1)OCCO2`, for which the outcome was inactive.

For `CC1(c2ccc([N+](=O)[O-])cc2)NC(=O)N(CC(=O)c2ccc3c(c2)OCO3)C1=O` (stereo not drawn), the result was inactive.

`O=S(=O)(Nc1ccccc1)c1ccc2c(c1)CCO2`: the result was inactive.

As for `Cc1ccc(-c2nc3[nH]c(=O)cc(NC(=O)C(C)C)n3n2)cc1`, the compound was classed as inactive.

For the compound `COCCNC(=S)N/N=C(\C)c1cccc(OC)c1`, the call was inactive.

In the case of `CCOCC(=O)Nc1ccc(F)c(F)c1`, the result was inactive.

Consider `O=C(CC12CC3CC(CC(C3)C1)C2)NCc1ccc(F)cc1`, for which the call was inactive.

Consider `O=c1c2c(nc3n1CCCCC3)sc1c(O)c(Br)ccc12`, for which the compound was classed as inactive.

As to `COc1ccc(-c2csc(/C=C/c3ccc4c(c3)OCO4)n2)cc1OC`, the call was inactive.

Turning to `COc1cc(NC(=O)c2ccc(Cl)cc2)c(OC)cc1NC(=O)CN1CCOCC1`, the outcome was inactive.

As for `Cc1ccccc1NC(=O)c1ccc(CN(c2ccccc2)S(=O)(=O)c2ccccc2)cc1`, the compound was called inactive.

With `CN(C)S(=O)(=O)c1ccc(NC(=O)c2cc3ccccc3o2)cc1`, the outcome was inactive.

As for `CNC(=O)Nc1cccc(-c2cc(-c3c(Cl)cccc3Cl)no2)c1`, the outcome was inactive.

`O=c1oc(-c2ccccc2)nc2sc3c(c12)CCC3`: the compound was called inactive.

For the compound `C=CCn1cc(C(=O)NCCCOC)c(=O)c2cc(S(=O)(=O)N(CC)CC)ccc21`, the result was inactive.

Regarding `CC(OC(=O)c1ccc([N+](=O)[O-])o1)C(=O)NC1CCCCC1C` (stereo not drawn), the compound was classed as inactive.

As to `C#CCOc1c(Cl)cc(/C=N/NC(N)=S)cc1OCC`, the outcome was inactive.

As to `BrC(=C\c1ccccc1)/C=N/N1CCN(c2ccccn2)CC1`, the call was inactive.

As to `Cc1ccc(C(=O)N2CCC3(CC2)Oc2ccc(F)cc2C(=O)C32CC(c3cccnc3)=NO2)s1` (stereo not drawn), the compound was called inactive.

Regarding `O=C(Nc1c2c(nc3ccccc13)CCCC2)c1ccccc1F`, the compound was called inactive.

Turning to `COc1ccc(C(=O)Nc2ccc3nc(N4CCCCC4)cc(C)c3c2)c(OC)c1`, the compound was called inactive.

Consider `COc1ccc(-c2sc3cc(OC)c(OC)cc3c2C#CCCO)cc1`, for which the compound was called inactive.

As to `CCN(CC(=O)Nc1ccccc1OC)C(=O)c1cc(S(=O)(=O)N2CCCCCC2)ccc1OC`, the result was inactive.

`C/C(=N\NC(=S)NCc1ccccc1)c1cccc(Br)c1`: the outcome was inactive.

With `O=C(COc1cccc2cccnc12)N/N=C/c1ccc(O)cc1`, the call was inactive.

In the case of `O=C(Cc1cccc2ccccc12)N/N=C/c1ccc(O)c([N+](=O)[O-])c1`, the outcome was inactive.

Regarding `CN(C)c1ccc(S(=O)(=O)NCC(=O)OCC(=O)Nc2cccc(Cl)c2)cc1[N+](=O)[O-]`, the compound was called inactive.

On to `O=C(NCc1nc2ncc(Br)cc2[nH]1)c1ccccc1`, for which the call was inactive.
